# PubChem BioAssay (NCATS)
# Results filed as inconclusive are left out. Where a call stands in place of a potency, no number is given. The source made the active and inactive calls. Calls follow the shape of the dose curve; as a rule, active = well fitted inhibition curve with a large enough effect; inconclusive = small, poorly fitted or top-dose-only effect; inactive = flat fitted curve, though single readings scatter.
# Experiments:
# Assay in all cases: qHTS profiling for inhibitors of Plasmodium falciparum proliferation (AID 504749); also: nearly all actives have a fitted effect of over 60% in size
# Details in all cases: P. falciparum in erythrocytes, SYBR Green DNA, 72 h; series mostly up to 28.7 µM
# CP237 = tested on: CP237
# Procedure, shortened: (§1)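 SYBR Green fluorescence of parasite DNA, read after lysis and overnight dark incubation, measured growth over 72 h in erythrocyte culture at 0.3% parasitemia and 2.5% hematocrit. Data normalised to DMSO and 0.29 uM artemisinin, with plate-drift correction.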
# CP238 = tested on: CP238
# Procedure, shortened: as §1
# CP247 = tested on: CP247
# Procedure, shortened: as §1
# CP250 = tested on: CP250
# Procedure, shortened: as §1
# CP252 = tested on: CP252
# Procedure, shortened: as §1
# CP256 = tested on: CP256
# Procedure, shortened: as §1
# CP260 = tested on: CP260
# Procedure, shortened: as §1
# CP262 = tested on: CP262
# Procedure, shortened: as §1
# CP265 = tested on: CP265
# Procedure, shortened: as §1
# CP266 = tested on: CP266
# Procedure, shortened: as §1
# Potency is read from the fitted curve at half-maximal effect.
Structure (SMILES),Potency (CP237),Potency (CP238),Potency (CP247),Potency (CP250),Potency (CP252),Potency (CP256),Potency (CP260),Potency (CP262),Potency (CP265),Potency (CP266)
CCCc1cc(C(N)=S)ccn1,inactive,inactive,inactive,inactive,inactive,inactive,inactive,inactive,inactive,inactive
Cc1noc(NS(=O)(=O)c2ccc(N)cc2)c1C,inactive,inactive,inactive,inactive,inactive,inactive,inactive,inactive,inactive,
Cc1ncc([N+](=O)[O-])n1CCO,inactive,inactive,inactive,inactive,inactive,inactive,inactive,inactive,inactive,
COc1cnc(NS(=O)(=O)c2ccc(N)cc2)nc1,inactive,inactive,inactive,inactive,inactive,inactive,inactive,inactive,inactive,
CC[C@H](NC(C)C)[C@H](O)c1ccc(O)c2[nH]c(=O)ccc12,inactive,inactive,inactive,inactive,inactive,inactive,inactive,inactive,inactive,inactive
Cn1nnc2c(C(N)=O)ncn2c1=O,inactive,inactive,inactive,inactive,inactive,inactive,inactive,inactive,inactive,inactive
Cc1cccc(N(C)C(=S)Oc2ccc3ccccc3c2)c1,inactive,inactive,inactive,inactive,inactive,inactive,inactive,inactive,inactive,
COc1cc(NS(=O)(=O)c2ccc(N)cc2)nc(OC)n1,inactive,inactive,inactive,inactive,inactive,inactive,inactive,inactive,inactive,
COc1ccc(-c2ccc3cc(C(=O)O)ccc3c2)cc1C12CC3CC(CC(C3)C1)C2,inactive,inactive,inactive,inactive,inactive,inactive,inactive,inactive,inactive,inactive
CC(C)(C#N)c1cc(Cn2cncn2)cc(C(C)(C)C#N)c1,inactive,inactive,inactive,inactive,inactive,inactive,inactive,inactive,inactive,inactive
COC(=O)Nc1nc2ccc(C(=O)c3ccccc3)cc2[nH]1,inactive,inactive,inactive,inactive,inactive,inactive,inactive,inactive,inactive,
CC(=O)Oc1ccccc1C(=O)Nc1ncc([N+](=O)[O-])s1,12.6 µM (active),inactive,inactive,inactive,inactive,inactive,8.91 µM (active),inactive,inactive,inactive
CCN(C)C(=O)Oc1cccc([C@H](C)N(C)C)c1,inactive,inactive,inactive,inactive,inactive,inactive,inactive,inactive,inactive,inactive
CCOc1cc(N)c(Cl)cc1C(=O)NCC1CN(Cc2ccc(F)cc2)CCO1 (stereo unspecified),11.2 µM (active),11.2 µM (active),7.08 µM (active),5.62 µM (active),10 µM (active),2.82 µM (active),11.2 µM (active),6.01 µM (active),3.16 µM (active),
NCCCC(O)(P(=O)(O)O)P(=O)(O)O,inactive,inactive,inactive,inactive,inactive,inactive,inactive,inactive,inactive,
Nc1nc(N)nc(-c2cc(Cl)ccc2Cl)n1,inactive,inactive,inactive,inactive,inactive,inactive,inactive,inactive,inactive,
COc1ccc2cc3[n+](cc2c1OC)CCc1cc2c(cc1-3)OCO2,1.26 µM (active),0.891 µM (active),3.16 µM (active),1.41 µM (active),1.12 µM (active),0.282 µM (active),0.891 µM (active),0.757 µM (active),0.891 µM (active),
N[C@@H](C(=O)N[C@@H]1C(=O)N2C(C(=O)O)=C(Cl)CS[C@H]12)c1ccccc1,inactive,inactive,inactive,inactive,inactive,inactive,inactive,inactive,inactive,inactive
COC(=O)Nc1nc2ccc(Sc3ccccc3)cc2[nH]1,inactive,inactive,inactive,inactive,inactive,inactive,inactive,inactive,inactive,
CCc1c2c(nc3ccc(OC(=O)N4CCC(N5CCCCC5)CC4)cc13)-c1cc3c(c(=O)n1C2)COC(=O)[C@]3(O)CC,inactive,inactive,inactive,inactive,inactive,inactive,inactive,inactive,inactive,
CNC(=O)c1cc(Oc2ccc(NC(=O)Nc3ccc(Cl)c(C(F)(F)F)c3)cc2)ccn1,11.2 µM (active),10 µM (active),10 µM (active),10 µM (active),,,,,,
CCCN[C@H]1CCc2nc(N)sc2C1,inactive,inactive,inactive,inactive,inactive,inactive,inactive,inactive,inactive,
